FBW7 activator: activators of human E3 ligase FBW7. Q969H0. AlphaScreen FBW7–phospho-cyclin E peptide binding, activator screen. normalized activity (activation), % at 26.1 µM. 650,000 compounds, 0.13% hits. AID 1259310; in the data active means normalized activity above about 1.9%;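 further: purified mutant Fbw7 with reduced substrate affinity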
GPR151 activ: activators of human GPR151; AID 1508602; Q8TDV0; activation, % at 11.2 µM; PathHunter beta-arrestin GPR151 cells, luminescence; 650,000 compounds, 1% hits; in the data active means activation above about 4.9%;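 further: 0% = median of compound wells and 100% = cells with positive control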
TEAD-YAP inh: TEAD-YAP interaction inhibition; HEK-TIYL cells, TEAD-Gal4/YAP UAS-luciferase luminescence; inhibition, % at 9.12 µM; 640,000 compounds, 1.4% hits; in the data active means inhibition above about 32%;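 further: 0% = median of test compound wells and 100% = reference inhibitor wells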
MITF primary: inhibitors of human MITF | AlphaScreen MITF homodimerization, bead proximity signal | O75030 | inhibition, % at 2.6 µM | 650,000 compounds, 0.91% hits; in the data active means inhibition above about 50%;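 further: 0% = vehicle wells with protein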
GPR151 confirm: confirmation of human GPR151 activators; AID 1508609; shares compounds with GPR151 activ; activation, % at 11.2 µM; GPR151 PathHunter beta-arrestin cells, luminescence, 90 min; % of EA-reagent control over plate median; 6,700 tested, under 10 active;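 active means mean percent activation across replicates above the confirmation screen cutoff of 4.91%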
GPR119 counter: GPR119 activation, counter-screen for GPR151 activators; GPR119 PathHunter beta-arrestin cells, luminescence, 90 min; 0 = compound-well median, 100 = enzyme-acceptor control; 6,700 compounds, 0.3% hits; activation, % at 11.2 µM; shares compounds with GPR151 activ;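 active means mean percent activation in the counterscreen above 29.09%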;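 further: counterscreen on off-target GPR119 to flag nonselective hits from the GPR151 activator screen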
* hit, by the source's call. Sampled rows, rich in hits. Any-hit rate of the full collection: about 3.5%.

Results for O=C(O)C1CCC(N2C(=O)c3cccc([N+](=O)[O-])c3C2=O)CC1 (configuration not stated) ?
FBW7 activator: 0; GPR151 activ: 5.2*; TEAD-YAP inh: 4; MITF primary: -5; GPR151 confirm: -1; GPR119 counter: -1

Results for CC1CCN(C(=O)CSc2nnc(CNc3ccc(F)cc3)o2)CC1 ?
FBW7 activator: 0; GPR151 activ: 1; TEAD-YAP inh: 8; MITF primary: 24

Results for CSc1nnc(C(C)(C)C)c(=O)n1/N=C/c1ccccc1[N+](=O)[O-] ?
FBW7 activator: 0; GPR151 activ: 0; TEAD-YAP inh: 6; MITF primary: 11

How did CCOC(=O)C1(Cc2cccc(OC)c2)CCN(CCO)CC1 do in these assays?
FBW7 activator: 0; GPR151 activ: 7.9*; TEAD-YAP inh: 3; MITF primary: 15; GPR151 confirm: 0; GPR119 counter: 6

Results for N#Cc1cc(-c2ccnc(Nc3ccc(-n4cnc(N5CCCC(O)C5)n4)cc3)n2)cc(N2CCOCC2)c1 (configuration not stated) ?
FBW7 activator: 0; GPR151 activ: 0; TEAD-YAP inh: 27; MITF primary: -6

What do the screens show for `CCOC(=O)C(=O)Nc1cc(NC(=O)c2cccs2)ccc1C`?
FBW7 activator: 0; GPR151 activ: -1; TEAD-YAP inh: 6; MITF primary: 2

How did CSc1nc(C(=O)N2CCc3nnc(CNC(=O)c4cccc(F)c4)n3CC2)cs1 do in these assays?
FBW7 activator: 0; GPR151 activ: 5.2*; TEAD-YAP inh: 3; MITF primary: 9; GPR151 confirm: 1; GPR119 counter: 4

Results for Cc1cccc(OCC(=O)Nc2cccc(C(=O)O)c2C)c1 ?
FBW7 activator: 0; GPR151 activ: 6.0*; TEAD-YAP inh: -10; MITF primary: -7; GPR151 confirm: 0; GPR119 counter: 5

Results for CC(=O)N1CCc2cc(Br)cc(S(=O)(=O)N3CCC(O)(c4cccc(C(F)(F)F)c4)CC3)c21 ?
FBW7 activator: 0; GPR151 activ: 4.9*; TEAD-YAP inh: 2; MITF primary: -2; GPR151 confirm: -1; GPR119 counter: 11

Results for CCCOC(=O)C1=C(C)NC2=C(C(=O)CC(c3ccc(OC)c(OC)c3)C2)C1c1ccccc1C (configuration not stated) ?
FBW7 activator: 0; GPR151 activ: 1; TEAD-YAP inh: 0; MITF primary: -7

What do the screens show for `Cc1c(C(=O)N2CCN(c3ccccn3)CC2)sc2ncnc(N3CCCCC3C)c12` (configuration not stated)?
FBW7 activator: 0; GPR151 activ: 0; TEAD-YAP inh: -9; MITF primary: 0

How did CCOc1ccc(/C=N/NC(=O)c2ccccn2)cc1OC do in these assays?
FBW7 activator: 0; GPR151 activ: 6.8*; TEAD-YAP inh: -43; MITF primary: 14; GPR151 confirm: 0; GPR119 counter: -3

Results for COc1ccc(C2=NN(C(=O)CSc3nncs3)C(c3ccco3)C2)cc1 (configuration not stated) ?
FBW7 activator: 0; GPR151 activ: -2; TEAD-YAP inh: -8; MITF primary: -12

How did CCCCCCOc1ccc(-c2ncc(CCCCC)cn2)cc1 do in these assays?
FBW7 activator: 0; GPR151 activ: 5.8*; TEAD-YAP inh: 6; MITF primary: 0; GPR151 confirm: 0; GPR119 counter: -9

Results for CC#CCN1C(=O)NC(CCc2ccccc2)(C2CCN(C(=O)C#CC)CC2)C1=O (configuration not stated) ?
FBW7 activator: 0; GPR151 activ: 7.0*; TEAD-YAP inh: 3; MITF primary: 9; GPR151 confirm: 0; GPR119 counter: 4

How did O=c1c2c(nc3nc(-c4ccccc4)[nH]n13)CCCC2 do in these assays?
FBW7 activator: 0; GPR151 activ: 5.7*; TEAD-YAP inh: 9; MITF primary: 4; GPR151 confirm: -1; GPR119 counter: -8

Results for CCOc1cc(Br)c(/C=C/C(=O)O)cc1OC ?
FBW7 activator: 0; GPR151 activ: 5.3*; TEAD-YAP inh: -1; MITF primary: 10; GPR151 confirm: 0; GPR119 counter: -7

From PubChem BioAssay
